Source: PubChem BioAssay AID1159580 (chemical genetic matrix, 2015)
The whole screen tested about 5,500 compounds, of which about 2,000 (36%) were called active. Not shown: some 18% with an inconclusive outcome. No stated cut-off is given here; in the data, active means normalized growth mostly below about 0.91 (no sharp cut-off); inconclusive means no clear call, values can overlap the other calls; inactive means mostly above about 0.92. The list shows a part of the results.

Assay: chemical genetic growth profiling, strain panel (AID 1159580);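 further: tested at 20 µM; growth read once vehicle control cultures reached saturation at 30 °C; 1 = growth at the plate median or of vehicle wells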
Details: growth OD

Measured: normalized growth

CC(C)=CCc1c2c(c(O)c3c(=O)c(O)c(-c4ccccc4)oc13)C=CC(C)(C)O2
active: S. cerevisiae deletion strains, locus YJL187C, strain SWE1, stronger effect = lower value 0.639 | S. cerevisiae deletion strains, locus YJR043C, strain POL32, stronger effect = lower value 0.496 | S. cerevisiae deletion strains, locus YKL190W, strain CNB1, stronger effect = lower value 0.585 | S. cerevisiae deletion strains, locus YKR001C, strain vps1, stronger effect = lower value 0.816 | S. cerevisiae deletion strains, locus YKR026C, strain gcn3, stronger effect = lower value 0.899 | S. cerevisiae deletion strains, locus YKR091W, strain srl3, stronger effect = lower value 0.831 | S. cerevisiae deletion strains, locus YLL001W, strain dnm1, stronger effect = lower value 0.74 | S. cerevisiae deletion strains, locus YLR027C, strain aat2, stronger effect = lower value 0.86 | S. cerevisiae deletion strains, locus YLR039C, strain RIC1, stronger effect = lower value 0.379 | S. cerevisiae deletion strains, locus YLR058C, strain SHM2, stronger effect = lower value 0.563 | S. cerevisiae deletion strains, locus YLR221C, strain rsa3, stronger effect = lower value 0.835 | S. cerevisiae deletion strains, locus YLR258W, strain gsy2, stronger effect = lower value 0.892 | S. cerevisiae deletion strains, locus YLR262C, strain YPT6 (second series), stronger effect = lower value 0.542 | S. cerevisiae deletion strains, locus YLR268W, strain sec22, stronger effect = lower value 0.633 | S. cerevisiae deletion strains, locus YLR320W, strain mms22, stronger effect = lower value 0.762 | S. cerevisiae deletion strains, locus YLR342W, strain FKS1, stronger effect = lower value 0.514 | S. cerevisiae deletion strains, locus YLR357W, strain rsc2, stronger effect = lower value 0.61 | S. cerevisiae deletion strains, locus YLR370C, strain arc18, stronger effect = lower value 0.754 | S. cerevisiae deletion strains, locus YLR371W, strain rom2, stronger effect = lower value 0.623 | S. cerevisiae deletion strains, locus YLR384C, strain iki3, stronger effect = lower value 0.723 | S. cerevisiae deletion strains, locus YLR418C, strain cdc73, stronger effect = lower value 0.502 | S. cerevisiae deletion strains, locus YML016C, strain PPZ1, stronger effect = lower value 0.484 | S. cerevisiae deletion strains, locus YML032C, strain rad52, stronger effect = lower value 0.861 | S. cerevisiae deletion strains, locus YML120C, strain ndi1, stronger effect = lower value 0.822 | S. cerevisiae deletion strains, locus YML124C, strain tub3, stronger effect = lower value 0.878 | S. cerevisiae deletion strains, locus YMR058W, strain fet3, stronger effect = lower value 0.143 | S. cerevisiae deletion strains, locus YMR125W, strain sto1, stronger effect = lower value 0.872 | S. cerevisiae deletion strains, locus YMR129W, stronger effect = lower value 0.854 | S. cerevisiae deletion strains, locus YMR205C, strain PFK2, stronger effect = lower value 0.51 | S. cerevisiae deletion strains, locus YMR223W, strain ubp8, stronger effect = lower value 0.711 | S. cerevisiae deletion strains, locus YMR231W, strain pep5, stronger effect = lower value 0.533 | S. cerevisiae deletion strains, locus YMR307W, strain GAS1, stronger effect = lower value 0.53 | S. cerevisiae deletion strains, locus YNL067W, strain RPL9B, stronger effect = lower value 0.697 | S. cerevisiae deletion strains, locus YNL071W, strain lat1, stronger effect = lower value 0.898 | S. cerevisiae deletion strains, locus YNL153C, strain GIM3, stronger effect = lower value 0.619 | S. cerevisiae deletion strains, locus YNL209W, strain ssb2, stronger effect = lower value 0.277 | S. cerevisiae deletion strains, locus YNL233W, strain BNI4, stronger effect = lower value 0.548 | S. cerevisiae deletion strains, locus YNL248C, strain rpa49, stronger effect = lower value 0.842 | S. cerevisiae deletion strains, locus YNL271C, strain bni1, stronger effect = lower value 0.886 | S. cerevisiae deletion strains, locus YNL298W, strain CLA4, stronger effect = lower value 0.88 | S. cerevisiae deletion strains, locus YNL307C, strain MCK1, stronger effect = lower value 0.775 | S. cerevisiae deletion strains, locus YNR052C, strain pop2, stronger effect = lower value 0.824 | S. cerevisiae deletion strains, locus YOL006C, strain TOP1, stronger effect = lower value 0.319 | S. cerevisiae deletion strains, locus YOL147C, strain pex11, stronger effect = lower value 0.873 | S. cerevisiae deletion strains, locus YOR001W, strain rrp6, stronger effect = lower value 0.836 | S. cerevisiae deletion strains, locus YOR061W, strain CKA2, stronger effect = lower value 0.528 | S. cerevisiae deletion strains, locus YOR069W, strain VPS5, stronger effect = lower value 0.606 | S. cerevisiae deletion strains, locus YOR070C, strain gyp1, stronger effect = lower value 0.77 | S. cerevisiae deletion strains, locus YOR080W, strain dia2, stronger effect = lower value 0.818 | S. cerevisiae deletion strains, locus YOR083W, strain WHI5, stronger effect = lower value 0.616 | S. cerevisiae deletion strains, locus YOR106W, strain vam3, stronger effect = lower value 0.832 | S. cerevisiae deletion strains, locus YOR136W, strain idh2, stronger effect = lower value 0.84 | S. cerevisiae deletion strains, locus YOR144C, strain elg1, stronger effect = lower value 0.893 | S. cerevisiae deletion strains, locus YOR184W, strain ser1, stronger effect = lower value 0.661 | S. cerevisiae deletion strains, locus YOR265W, strain rbl2, stronger effect = lower value 0.699 | S. cerevisiae deletion strains, locus YOR270C, strain vph1, stronger effect = lower value 0.394 | S. cerevisiae deletion strains, locus YOR316C, strain cot1, stronger effect = lower value 0.865 | S. cerevisiae deletion strains, locus YPL051W, strain arl3, stronger effect = lower value 0.48 | S. cerevisiae deletion strains, locus YPL078C, strain atp4, stronger effect = lower value 0.879 | S. cerevisiae deletion strains, locus YPL106C, strain sse1, stronger effect = lower value 0.83 | S. cerevisiae deletion strains, locus YPL241C, strain CIN2, stronger effect = lower value 0.788 | S. cerevisiae deletion strains, locus YPR119W, strain clb2, stronger effect = lower value 0.914 | S. cerevisiae deletion strains, locus YPR163C, strain tif3, stronger effect = lower value 0.771 | S. cerevisiae deletion strains, locus YPR167C, strain met16, stronger effect = lower value 0.712 | S. cerevisiae deletion strains, strain wtn01, stronger effect = lower value 0.632 | S. cerevisiae strains, strain wild type, stronger effect = lower value 0.346
inactive: S. cerevisiae deletion strains, locus YKL009W, strain mrt4, stronger effect = lower value 1.02 | S. cerevisiae deletion strains, locus YKL068W, stronger effect = lower value 0.977 | S. cerevisiae deletion strains, locus YKL085W, strain MDH1 (second series), stronger effect = lower value 0.984 | S. cerevisiae deletion strains, locus YKL085W, strain MDH1, stronger effect = lower value 0.984 | S. cerevisiae deletion strains, locus YKL160W, strain elf1, stronger effect = lower value 0.99 | S. cerevisiae deletion strains, locus YLL026W, stronger effect = lower value 0.94 | S. cerevisiae deletion strains, locus YLL041C, strain sdh2, stronger effect = lower value 0.979 | S. cerevisiae deletion strains, locus YLR102C, strain apc9, stronger effect = lower value 0.93 | S. cerevisiae deletion strains, locus YMR078C, strain ctf18, stronger effect = lower value 0.92 | S. cerevisiae deletion strains, locus YNL250W, strain rad50, stronger effect = lower value 0.951 | S. cerevisiae deletion strains, locus YNL322C, strain KRE1 (second series), stronger effect = lower value 0.943 | S. cerevisiae deletion strains, locus YNR049C, strain mso1, stronger effect = lower value 0.958 | S. cerevisiae deletion strains, locus YOL012C, strain htz1 0.278 | S. cerevisiae deletion strains, locus YOR290C, strain snf2, stronger effect = lower value 0.887 | S. cerevisiae deletion strains, locus YPL240C, strain hsp82, stronger effect = lower value 0.956 | S. cerevisiae deletion strains, locus YPR141C, strain kar3, stronger effect = lower value 0.962
